From PubChem BioAssay AID624320 (Broad Institute, 2012) come the findings set out here.

In this assay the target is Protein disulfide-isomerase A6 (Homo sapiens) (UniProt Q15084). Put plainly: ERp5 reductase inhibition selectivity check, dose response, selectivity assay for PDI inhibitor antithrombotic project, biochemical, insulin aggregation absorbance, dry powder samples (AID 624320).

Each structure is given as a SMILES string. Calls of active or inactive are those of the source.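 The calls were made as follows: active = compounds lowering absorbance whose fitted half-effect dose is at most twice the highest valid tested dose; inconclusive = flat fit between 30 and 70% inhibition, or poor fit; inactive = the rest, including opposite-direction activity.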

Sequence of Protein disulfide-isomerase A6 (Homo sapiens) (Q15084 whole entry, looked up): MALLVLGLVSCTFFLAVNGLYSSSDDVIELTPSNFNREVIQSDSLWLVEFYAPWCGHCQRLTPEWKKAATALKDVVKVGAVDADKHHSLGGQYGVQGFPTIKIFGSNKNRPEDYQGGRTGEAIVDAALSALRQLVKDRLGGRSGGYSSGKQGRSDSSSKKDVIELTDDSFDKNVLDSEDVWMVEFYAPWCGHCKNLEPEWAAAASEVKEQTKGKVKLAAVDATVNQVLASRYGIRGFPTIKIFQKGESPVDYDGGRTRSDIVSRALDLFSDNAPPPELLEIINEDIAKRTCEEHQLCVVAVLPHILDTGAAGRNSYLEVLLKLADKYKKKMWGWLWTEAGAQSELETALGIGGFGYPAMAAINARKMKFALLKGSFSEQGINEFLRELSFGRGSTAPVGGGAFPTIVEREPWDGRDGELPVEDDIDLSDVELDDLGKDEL

Turning to `C[C@H]1CN([C@@H](C)CO)C(=O)c2cccc(NS(C)(=O)=O)c2O[C@H]1CN(C)Cc1ccc(Oc2ccccc2)cc1`, the compound was classed as inactive.
